PubChem BioAssay AID720519 (National Center for Advancing Translational Sciences (NCATS), 2013)
Results filed as inconclusive are left out. A call without a number means that no potency is given here. Activity calls are given as the source filed them. The call rests on the fitted dose curve; in most records, active means well fitted activation curve with a large enough effect; inconclusive means small, poorly fitted or top-dose-only effect; inactive means flat fitted curve, though single readings scatter.

experiment: qHTS for Inhibitors of Cell Surface uPA Generation: Confirmatory Assay for Cherry-picked Compounds; details: cell surface uPA activity generation, qHTS confirmation; series mostly up to 115 µM
Summary of the method: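 RAW 264.7 cells at 4000/well, incubated overnight, then treated with compounds. After 24 h at 37 C, viability was read by ATPlite luminescence. An increase in signal indicates blocked uPA-dependent LF entry.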
Potency means the concentration at half of the fitted maximal effect.

SMILES | Potency
CC1(CC(=O)N/N=C/c2cc(Br)c(O)cc2O)OCCO1 | inactive
Cc1cccc(-c2nc(CS(=O)CC(=O)NCc3cccs3)c(C)o2)c1 (stereo not drawn) | inactive
Clc1ccc(C2=NN=C3COc4ccccc4N3C2)cc1 | inactive
O=C(CNS(=O)(=O)c1ccc(F)cc1)Nc1ccccc1 | inactive
O=C(CCS(=O)(=O)c1ccc2c(c1)NC(=O)CS2)NCCc1ccc(Cl)cc1 | inactive
Cc1cc(NC(=O)COc2cccc([N+](=O)[O-])c2)no1 | inactive
COc1ccc2nc(SC(C)C(=O)NC3(C#N)CCCCC3)[nH]c2c1 (stereo not drawn) | inactive
COCCN(CCOC)c1nc(-c2ccc(C)cc2)nc2ccccc12 | inactive
CC(Sc1nnc2ccccn12)C(=O)NCc1ccc2c(c1)OCO2 (stereo not drawn) | inactive
Cc1ccccc1NC1c2ccccc2C(=O)N1Cc1ccco1 (stereo not drawn) | inactive
COc1ccc(OC)c(S(=O)(=O)N2CCC(NC(=O)c3ccccc3)CC2)c1 | inactive
CCCCOc1ccc(S(=O)(=O)N2CCCCC2)cc1 | inactive
CCOc1cc(C(=S)N2CCOCC2)ccc1OC(=O)c1cccc(C)c1 | inactive
Clc1ccc(-c2nc3ccccn3c2CN2CCSCC2)cc1 | inactive
CCOC(=O)N1CCN(c2c(NCCCN3CCCCCC3)c(=O)c2=O)CC1 | inactive
Cc1ccc(-n2nc3c(c2NC(=O)c2ccc4c(c2)OCO4)CS(=O)C3)c(C)c1 (stereo not drawn) | inactive
COC(=O)C1=CN(Cc2ccc(F)cc2)C=C(C(=O)OC)C1c1ccc(O)c(OC)c1 | inactive
CCc1ccccc1N(CC(=O)N1CCCC1)S(C)(=O)=O | inactive
Cn1c(C2CCCCC2)nc2cc(N)ccc21 | inactive

SMILES | Potency
NC(=O)c1ccccc1NC(=O)CC12CC3CC(CC(C3)C1)C2 | inactive
CCOc1ccc(N(CC(=O)Nc2ccc(CC)cc2)S(=O)(=O)c2c(C)[nH]c(=O)[nH]c2=O)cc1 | inactive
Cc1cc(C)n(C(=O)c2cccc([N+](=O)[O-])c2)n1 | inactive
CCCCn1c(SCC(=O)Nc2cc(C(F)(F)F)ccc2Cl)nnc1C(CC)N(C)C (stereo not drawn) | 52.1 µM (active)
COc1cc(NS(=O)(=O)c2ccc(NC(=S)NC(=O)COc3ccccc3OC)cc2)nc(OC)n1 | inactive
Cc1cc(=O)n2nc(N3CCCC(C(=O)NCc4ccc(Cl)cc4)C3)sc2n1 (stereo not drawn) | inactive
O=C(c1cccc(F)c1)N1CCN(Cc2cccc(Br)c2)CC1 | inactive
Oc1c(N=NC(=S)Nc2ccccc2F)c2ccccc2n1Cc1ccccc1Cl | inactive
COc1ccc(C2=C/C(=C\c3ccccc3OC(C)=O)C(=O)O2)cc1 | inactive
COC(=O)[C@H](CC(C)C)N(Cc1ccccc1)S(=O)(=O)N(Cc1ccc(OC)cc1)[C@@H](CC(C)C)C(=O)OC | inactive
COc1ccc(C2NC(=O)CCC2[N+](=O)[O-])c(OC)c1OC (stereo not drawn) | inactive
CC1CCCC(NC(=O)CNC(=S)N(Cc2ccccc2)Cc2cccs2)C1C (stereo not drawn) | inactive
O=C(O)c1ccc(-c2ccc(/C=C3\NC(=O)N(Cc4ccc(Cl)cc4)C3=O)o2)cc1 | inactive
Cc1ccc(NC(=O)CCCn2c(=S)[nH]c3ccsc3c2=O)cc1C | inactive
Cc1nc(NC2CCCCC2)c2nnn(Cc3ccccc3Cl)c2n1 | inactive
O=C(Nc1cccc(C2=NCCN2)c1)Nc1cccc(C2=NCCN2)c1 | inactive
CN(C)CCNC(=O)Nc1ccc([N+](=O)[O-])cc1 | inactive
C[C@H](CO)N1C[C@H](C)[C@@H](CN(C)C(=O)Nc2ccccc2)Oc2ccc(NC(=O)Cn3cnnn3)cc2C1=O | inactive
Cc1cccc(C(=O)NCC(=O)OCC(=O)NC2CCCCCCC2)c1 | inactive
